# Measurements reported in PubChem BioAssay AID1063 (University of Pittsburgh Molecular Library Screening Center, 2008).
# Out of some 200,000 compounds screened, about 18,000 (9%) were called active. This excerpt belongs to a sample that is enriched for actives. A number with no mark means an inactive call. Cut-off read from the data, not from the text of the source: active = inhibition above about 50%; inactive = the rest.
# Experiment: Leishmania major promastigote growth inhibition, primary screen (AID 1063);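 note: promastigotes grown with compound for 44 hours at 28 °C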
# Conditions: Leishmania major promastigotes, resazurin fluorescence viability; at 10 µM; stronger effect = higher value
row,Compound,inhibition
1,CSc1ccccc1NC(=O)CN(C)CC(=O)Nc1ccc(Cl)cc1[N+](=O)[O-],12%
2,Cc1ccc(N(NC(=O)C(C)(C)O)C(=O)c2ccccc2)cc1C,-3.54%
3,O=C(COC(=O)c1n[nH]c2ccccc12)NCc1ccccc1,3.11%
4,O=C(c1ccncc1)N1CCN(c2ccc3ccccc3n2)CC1,-1.56%
5,Cc1ccc2nsnc2c1S(=O)(=O)N1CCCC1C(=O)O (centres undefined),-8.56%
6,Nc1nc(SCC(=O)NNc2c(Cl)cc(Cl)cc2Cl)n[nH]1,-7.01%
7,Cc1ccc(NC(=O)c2ccccn2)cc1S(=O)(=O)N1CCOCC1,-1.09%
8,Cn1c(N)c(C(=O)COC(=O)c2cnc(Cl)c(Cl)c2)c(=O)n(C)c1=O,-4.42%
9,Cc1coc(C)c1C(=O)CC1(O)C(=O)N(C)c2ccc(Cl)cc21 (centres undefined),1.6%
10,Cc1cc(CNC(=O)c2cccc([N+](=O)[O-])c2)c2ccccc2n1,9.74%
11,Cc1[nH]n(-c2ccc(Cl)cc2)c(=O)c1/C=N/n1c(C)nc2ccccc2c1=O,-14.5%
12,COc1ccc(Cl)cc1C(=O)NNC(=S)NC(=O)/C=C/c1ccco1,18.7%
13,Cc1noc(NS(=O)(=O)c2ccc(N/C=C/C(=O)c3ccccc3)cc2)c1C,-14.2%
14,CCCNC(=S)N1CCC(NC(=O)C23CC4CC(CC(C4)C2)C3)CC1,-3.43%
15,Cc1cc(C(=O)CSc2nc(N)cc(=O)[nH]2)c(C)n1-c1cccc(F)c1,23.6%
16,Cc1ccc(S(=O)(=O)N(C)CC(=O)OCC(=O)N2CC(=O)Nc3ccccc32)cc1,0.63%
17,COc1ccccc1N1CCN(C(=O)c2c(-c3c(Cl)cccc3Cl)noc2C)CC1,98.5% (active)
18,COCCCNC(=S)N1CCCC(c2nc3cc(C)c(C)cc3[nH]2)C1 (centres undefined),0.93%
19,CCOC(=O)c1oc2c(CN3CCN(C)CC3)c(O)ccc2c(=O)c1-c1ccc(Br)cc1,23.6%
20,Cc1[nH]c2ccccc2c1C(=O)COC(=O)c1c(-c2ccccc2)noc1C,95.7% (active)

row,Compound,inhibition
1,CCCOc1ccc(C2NC(=O)NC(c3ccccc3)=C2C(C)=O)cc1OCC (centres undefined),71.8% (active)
2,COc1ccc(NC(=O)CSc2nc(C)cs2)cc1,8.18%
3,CCCC(=O)NC(C)C(c1cccs1)N1CCN(c2ccccc2)CC1 (centres undefined),21.8%
4,CC[C@H]1CN2CCc3cc(OC)c(OC)cc3[C@@H]2C[C@@H]1C[C@H]1NCCc2cc(OC)c(OC)cc21,100% (active)
5,COC(=O)N/N=C/c1ccc(/C=N/NC(=O)OC)cc1,-5.23%
6,CCOC(=O)c1cc(-c2ccc(F)cc2)n(CC(=O)NCc2ccccn2)c1C,3.59%
7,CCOc1ccc(NS(=O)(=O)c2ccc(C)c(C(N)=O)c2)cc1,-2.88%
8,O=C(CCn1c(=O)[nH]c2ccccc2c1=O)NCCCN1CCN(c2cccc(Cl)c2)CC1,3.18%
9,CCCCNC(=O)c1ccc(-n2c(=S)[nH]c3ccccc3c2=O)cc1,2.08%
10,CCOC(=O)C1(Cc2cccc(OC)c2)CCN(C(C)CC(C)(C)O)CC1 (centres undefined),-1.48%
11,CC(C)C(c1nnnn1C1CCCC1)N1CCN(c2ccccc2F)CC1 (centres undefined),33%
12,Cc1ccc(C(=O)N2CCCCCC2)cc1Br,1.69%
13,CCCCc1nc(NCCN)c(C#N)c2c1CSC(C)(C)C2,100% (active)
14,CCCCCCCCCCOC(=O)C[N+](C)(C)CC1CCCCC1O (centres undefined),-3.34%
15,CCCc1nc(SCC(=O)Nc2ccccc2OC)c2c(=O)n(C)c(=O)n(C)c2n1,-9.77%
16,Cc1nn(-c2ccccc2)c2sc(C(=O)N(Cc3ccco3)C(C)C(=O)NC(C)(C)C)cc12 (centres undefined),85.5% (active)
17,CCOC(=O)c1c(NC(=O)C2CCN(S(=O)(=O)c3ccc(Cl)cc3)CC2)sc2c1CCCC2,6.41%
18,COc1cc(NC(=O)COC(=O)c2cnc(C)cn2)c(C)cc1[N+](=O)[O-],-4.51%
19,Cc1ccc2nc(Nc3ncc4c(n3)CC(C)(C)CC4=O)nc(C)c2c1,9.71%
20,O=C(/C=C/c1ccc(F)cc1)Nc1cccc(S(=O)(=O)Nc2cccc(C(F)(F)F)c2)c1,50.4% (active)

row,Compound,inhibition
1,COc1ccc(CCNC(=O)CSc2nc(-c3ccc(OC)c(OC)c3)ccc2C#N)cc1,27.6%
2,CC1CCCN(CC(O)COc2ccc3c(c2)OCO3)C1 (centres undefined),54.4% (active)
3,CCN(CC)CCNC(=O)c1ccc(NC(=O)c2c(F)cccc2Cl)cc1,7.35%
4,Cc1cccc(C(=O)Nc2ccc3c(c2)C(=O)N(CC(C)C)C3=O)c1,-9.76%
5,COc1ccc(/C=C/C(=O)Nc2ccc3c(c2)OCCO3)cc1OC,13.8%
6,CCOC(=O)c1c(N)nn(C(=O)c2ccccc2)c1-c1ccccc1,1.03%
7,CCOC(=O)Cc1csc(SCC(=O)NC(C)C23CC4CC(CC(C4)C2)C3)n1 (centres undefined),98.6% (active)
8,O=C(CCc1ccccc1)NNC(=O)c1ccc(Br)cc1,-3.53%
9,O=S1(=O)CC/C(=N\Nc2ccc(F)cc2)c2ccsc21,-11.7%
10,O=C(C1CCCN1S(=O)(=O)c1ccc(Br)cc1)N1CCOCC1 (centres undefined),1.18%
11,O=C(Nc1ccc(N2CCN(C(=O)c3cccs3)CC2)cc1)c1cccnc1Cl,16.4%
12,CCOc1ccc(NC(=O)CN(C)CC(=O)Nc2cccc(Cl)c2C)cc1OCC,84.2% (active)
13,CCC(=O)Nc1ccc(C(=O)N2CCN(C(=O)c3ccco3)CC2)cc1,0.95%
14,Fc1cnc(N2CCOCC2)nc1NCc1ccccc1,0.72%
15,Cc1ccccc1NCC(=O)N/N=C\c1ccc([N+](=O)[O-])s1,101% (active)
16,CN1CCN(CCNC(=O)Nc2ccc([N+](=O)[O-])cc2)CC1,-0.61%
17,COc1ccc2c(c1)C=CC1(O2)N(CCO)c2ccccc2C1(C)C (centres undefined),99.2% (active)
18,CC(=O)c1ccc(NC(=S)NC(=O)CC(C)C)cc1,-4.65%
19,CCOC(=O)CNC(=O)CSc1ccc2nnc(-c3cccnc3)n2n1,4.24%
